Inconclusive results are not listed. The source made the active and inactive calls. Unless noted, calls come from the whole dose curve; as a rule, active = well fitted curve in the direction sought with a large enough effect in the repeat runs; inconclusive = weak or mixed curves; inactive = no such curve, though single readings can be large; an effect the other way counts as inactive or inconclusive.
Experiments:
[1] = qHTS assay to identify small molecule antagonists of the androgen receptor (AR) signaling pathway using the MDA cell line - cell viability counter screen (AID 743041; note: nearly all actives have a fitted effect of over 45% in size)
Outline: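 MDA-kb2 AR-luc human breast carcinoma cells (MMTV-luciferase, AR/GR responsive) were treated with compounds plus R1881 agonist for 16 h at 37 °C. Viability was read as CellTiter-Fluor fluorescence in the same wells as the reporter assay.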

[2] = target: Androgen receptor (Homo sapiens) (UniProt P10275); experiment: qHTS assay to identify small molecule antagonists of the androgen receptor (AR) signaling pathway using the MDA cell line (AID 743042; note: nearly all actives have a fitted effect of over 55% in size)
Androgen receptor (Homo sapiens), sequence (P10275 whole entry, looked up): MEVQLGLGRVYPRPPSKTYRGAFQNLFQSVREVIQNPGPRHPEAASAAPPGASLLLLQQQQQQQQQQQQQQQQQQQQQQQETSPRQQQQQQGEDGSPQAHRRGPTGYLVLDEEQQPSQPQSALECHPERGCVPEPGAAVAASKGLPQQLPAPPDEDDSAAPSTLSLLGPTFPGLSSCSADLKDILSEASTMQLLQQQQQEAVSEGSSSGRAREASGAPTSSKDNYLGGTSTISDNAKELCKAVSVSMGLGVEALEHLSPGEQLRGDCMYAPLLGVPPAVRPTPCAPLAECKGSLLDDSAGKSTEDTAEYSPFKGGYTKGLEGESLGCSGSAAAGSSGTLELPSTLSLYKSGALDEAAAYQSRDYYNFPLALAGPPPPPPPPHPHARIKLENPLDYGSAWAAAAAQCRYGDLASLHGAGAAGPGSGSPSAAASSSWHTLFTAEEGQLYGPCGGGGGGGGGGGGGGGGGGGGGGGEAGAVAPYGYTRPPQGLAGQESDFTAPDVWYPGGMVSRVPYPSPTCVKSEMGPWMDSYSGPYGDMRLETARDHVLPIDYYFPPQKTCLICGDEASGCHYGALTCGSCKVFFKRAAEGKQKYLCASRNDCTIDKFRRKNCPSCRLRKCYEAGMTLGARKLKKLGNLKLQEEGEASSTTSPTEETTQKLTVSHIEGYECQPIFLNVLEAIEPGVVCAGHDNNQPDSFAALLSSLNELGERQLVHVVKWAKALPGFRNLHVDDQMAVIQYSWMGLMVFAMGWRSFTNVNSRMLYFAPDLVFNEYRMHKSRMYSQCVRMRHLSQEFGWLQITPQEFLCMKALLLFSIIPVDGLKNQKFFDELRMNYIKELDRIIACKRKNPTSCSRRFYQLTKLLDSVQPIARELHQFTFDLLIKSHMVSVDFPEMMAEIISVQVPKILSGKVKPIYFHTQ
Outline: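 MDA-kb2 cells (human breast carcinoma, stably carrying an MMTV-luciferase reporter responsive to AR and GR) were plated at 3,000 cells/well and preincubated 5 hr at 37C, then given compound plus R1881 agonist for 16 h. ONE-Glo luminescence was read.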

[3] = qHTS assay to identify small molecule antagonists of the thyroid receptor (TR) signaling pathway - cell viability counter screen (AID 743064); note: nearly all actives have a fitted effect of over 50% in size
Outline: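 CellTiter-Fluor readout, 30 min at 37 °C/5% CO2, following 23.5 h incubation of GH3.TRE-Luc cells with test compound and 1 nM T3 (final).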

[4] = qHTS assay to identify small molecule antagonists of the thyroid receptor (TR) signaling pathway (AID 743065); note: series mostly up to about 70 µM; nearly all actives have a fitted effect of over 55% in size
Outline: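 GH3.TRE-Luc rat pituitary cells carrying two TR response elements driving luciferase were plated for 4 h, given compound plus 1 nM T3 (final), and incubated 23.5 h at 37 C. ONE-Glo luminescence measured reporter inhibition; CellTiter-Fluor fluorescence tracked cytotoxicity.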

[5] = system: thyroid hormone receptor (rat, GH3 cells); experiment: qHTS assay to identify small molecule agonists of the thyroid receptor (TR) signaling pathway (AID 743066; calls by dose curve)
[6] = target: Estrogen receptor (Homo sapiens) (UniProt P03372); experiment: qHTS assay to identify small molecule antagonists of the estrogen receptor alpha (ER-alpha) signaling pathway (AID 743069; active = well fitted curve in the direction sought with a large enough effect in the signal ratio in the repeat runs, not every such curve was filed as active; the % refers to the signal ratio)
Estrogen receptor (Homo sapiens), sequence (P03372 whole entry, looked up): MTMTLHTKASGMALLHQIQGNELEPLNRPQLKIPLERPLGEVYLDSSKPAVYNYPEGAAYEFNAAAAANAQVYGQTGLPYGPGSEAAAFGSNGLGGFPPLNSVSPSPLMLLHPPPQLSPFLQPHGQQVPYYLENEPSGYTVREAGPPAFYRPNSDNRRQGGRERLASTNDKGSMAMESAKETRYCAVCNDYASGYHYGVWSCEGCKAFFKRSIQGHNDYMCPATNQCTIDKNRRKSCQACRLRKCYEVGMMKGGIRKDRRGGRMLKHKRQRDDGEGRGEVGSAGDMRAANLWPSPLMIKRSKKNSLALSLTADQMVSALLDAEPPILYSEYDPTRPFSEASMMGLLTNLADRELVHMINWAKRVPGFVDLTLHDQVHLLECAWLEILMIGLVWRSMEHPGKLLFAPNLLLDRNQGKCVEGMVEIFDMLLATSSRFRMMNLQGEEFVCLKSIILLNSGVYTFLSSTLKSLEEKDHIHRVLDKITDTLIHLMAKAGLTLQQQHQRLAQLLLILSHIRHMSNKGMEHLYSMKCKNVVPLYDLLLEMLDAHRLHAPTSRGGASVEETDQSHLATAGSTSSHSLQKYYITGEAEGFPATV
Outline: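 HEK293 cells stably carrying an ER-alpha-UAS-bla beta-lactamase reporter were pre-cultured overnight in 2% charcoal-stripped FBS medium. Test compounds in DMSO were added together with 17beta-estradiol for 18 hr at 37C. Read-out was fluorescence after 2 hr with LiveBLAzer B/G FRET substrate at room temperature.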

[7] = qHTS assay to identify small molecule antagonists of the estrogen receptor alpha (ER-alpha) signaling pathway - cell viability counter screen (AID 743074; calls by dose curve; note: nearly all actives have a fitted effect of over 45% in size)
[8] = target: Estrogen receptor (Homo sapiens) (UniProt P03372); experiment: qHTS assay to identify small molecule agonists of the estrogen receptor alpha (ER-alpha) signaling pathway (AID 743075; calls by dose curve)
[9] = target: Estrogen receptor (Homo sapiens) (UniProt P03372); experiment: qHTS assay to identify small molecule agonists of the estrogen receptor alpha (ER-alpha) signaling pathway using the BG1 cell line (AID 743079); note: nearly all actives have a fitted effect of over 20% in size
[10] = qHTS assay to identify small molecule antagonists of the estrogen receptor alpha (ER-alpha) signaling pathway using the BG1 cell line (AID 743080; calls by dose curve;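 note: BG1 cells stimulated with 17beta-estradiol alongside compound; series mostly up to about 70 µM; nearly all actives have a fitted effect of over 25% in size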)
Outline: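 Readout is ONE-Glo luminescence, taken 30 min at room temperature after reagent addition, preceded by a CellTiter-Fluor viability read; BG1-Luc-4E2 cells had received compound and 17beta-estradiol for 21.5 h at 37 C.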

[11] = qHTS assay to identify small molecule antagonists of the estrogen receptor alpha (ER-alpha) signaling pathway using the BG1 cell line - cell viability counter screen (AID 743081);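 note: compound given together with 17beta-estradiol as the ER stimulus; series mostly up to about 70 µM; nearly all actives have a fitted effect of over 45% in size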
Aromatase (Homo sapiens) = Aromatase (Homo sapiens) (UniProt P11511); experiment: qHTS assay to identify aromatase inhibitors (AID 743083); note: series mostly up to about 70 µM; nearly all actives have a fitted effect of over 55% in size
Aromatase (Homo sapiens), sequence (P11511 whole entry, looked up): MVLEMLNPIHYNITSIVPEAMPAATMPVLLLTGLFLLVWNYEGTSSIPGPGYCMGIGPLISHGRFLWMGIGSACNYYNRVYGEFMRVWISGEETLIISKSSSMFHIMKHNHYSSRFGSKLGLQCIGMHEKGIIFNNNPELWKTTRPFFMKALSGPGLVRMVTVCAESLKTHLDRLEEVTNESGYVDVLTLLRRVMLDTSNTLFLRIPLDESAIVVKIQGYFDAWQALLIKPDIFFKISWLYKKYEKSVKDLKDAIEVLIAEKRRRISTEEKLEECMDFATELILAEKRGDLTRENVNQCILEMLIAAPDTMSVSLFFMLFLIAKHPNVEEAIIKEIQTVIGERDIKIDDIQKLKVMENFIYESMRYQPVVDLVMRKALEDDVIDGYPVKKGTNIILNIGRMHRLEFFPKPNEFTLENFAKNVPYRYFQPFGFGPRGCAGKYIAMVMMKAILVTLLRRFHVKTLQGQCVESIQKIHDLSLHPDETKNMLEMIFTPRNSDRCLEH

[12] = qHTS assay to identify aromatase inhibitors - cell viability counter screen (AID 743084);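 note: cells stimulated with testosterone during compound exposure; nearly all actives have a fitted effect of over 55% in size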
[13] = target: Aryl hydrocarbon receptor (Homo sapiens) (UniProt P35869); experiment: qHTS assay to identify small molecule that activate the aryl hydrocarbon receptor (AhR) signaling pathway (AID 743085);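 note: HG2L7.5c1 human HepG2 liver cells with stably integrated DRE-driven firefly reporter; series mostly up to about 70 µM; nearly all actives have a fitted effect of over 15% in size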
Aryl hydrocarbon receptor (Homo sapiens), sequence (P35869 whole entry, looked up): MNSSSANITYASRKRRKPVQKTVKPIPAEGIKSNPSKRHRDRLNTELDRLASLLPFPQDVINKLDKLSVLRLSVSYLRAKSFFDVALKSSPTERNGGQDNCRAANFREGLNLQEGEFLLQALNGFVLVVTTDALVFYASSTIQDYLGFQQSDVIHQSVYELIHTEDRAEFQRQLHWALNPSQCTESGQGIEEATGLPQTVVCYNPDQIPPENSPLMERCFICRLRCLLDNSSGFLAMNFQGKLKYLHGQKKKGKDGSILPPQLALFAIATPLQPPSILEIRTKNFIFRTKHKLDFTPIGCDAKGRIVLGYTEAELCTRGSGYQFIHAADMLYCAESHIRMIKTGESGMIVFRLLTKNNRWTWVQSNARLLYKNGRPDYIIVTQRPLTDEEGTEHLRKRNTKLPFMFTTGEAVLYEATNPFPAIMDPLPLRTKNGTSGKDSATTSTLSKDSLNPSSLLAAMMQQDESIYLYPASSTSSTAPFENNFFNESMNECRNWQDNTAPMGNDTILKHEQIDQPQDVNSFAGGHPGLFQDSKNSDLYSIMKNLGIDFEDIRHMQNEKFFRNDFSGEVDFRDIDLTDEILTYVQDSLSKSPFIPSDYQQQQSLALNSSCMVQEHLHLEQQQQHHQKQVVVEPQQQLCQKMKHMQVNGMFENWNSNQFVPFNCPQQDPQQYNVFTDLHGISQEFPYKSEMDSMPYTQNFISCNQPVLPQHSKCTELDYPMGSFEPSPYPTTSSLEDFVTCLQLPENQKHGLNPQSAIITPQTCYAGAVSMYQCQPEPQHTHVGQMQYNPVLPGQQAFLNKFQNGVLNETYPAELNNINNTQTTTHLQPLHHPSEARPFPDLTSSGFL
Outline: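 Stably transfected human liver carcinoma cells (HG2L7.5c1; 20 DRE-firefly luciferase) were incubated 5 h, dosed, and kept 24 h at 37C. Agonism was scored from increased luciferase luminescence.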

[14] = qHTS assay to identify small molecule that activate the aryl hydrocarbon receptor (AhR) signaling pathway - cell viability counter screen (AID 743086);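 note: HepG2 liver cells carrying the AhR DRE luciferase reporter; series mostly up to about 70 µM; nearly all actives have a fitted effect of over 45% in size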
Outline: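 HepG2-AhR-luc (HG2L7.5c1) cells, 4000/well, were preincubated 5 h at 37C, exposed to compound in qHTS format for 24 hr at 37C, then given CellTiter-Fluor for 30 min; viability was read as fluorescence in the reporter wells.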

[15] = target: Peroxisome proliferator-activated receptor gamma (Homo sapiens) (UniProt P37231); experiment: qHTS assay to identify small molecule agonists of the peroxisome proliferator-activated receptor gamma (PPARg) signaling pathway (AID 743094; active = well fitted activation curve with a large enough effect in the signal ratio in the repeat runs, not every such curve was filed as active; the % refers to the signal ratio)
Peroxisome proliferator-activated receptor gamma (Homo sapiens), sequence (P37231 whole entry, looked up): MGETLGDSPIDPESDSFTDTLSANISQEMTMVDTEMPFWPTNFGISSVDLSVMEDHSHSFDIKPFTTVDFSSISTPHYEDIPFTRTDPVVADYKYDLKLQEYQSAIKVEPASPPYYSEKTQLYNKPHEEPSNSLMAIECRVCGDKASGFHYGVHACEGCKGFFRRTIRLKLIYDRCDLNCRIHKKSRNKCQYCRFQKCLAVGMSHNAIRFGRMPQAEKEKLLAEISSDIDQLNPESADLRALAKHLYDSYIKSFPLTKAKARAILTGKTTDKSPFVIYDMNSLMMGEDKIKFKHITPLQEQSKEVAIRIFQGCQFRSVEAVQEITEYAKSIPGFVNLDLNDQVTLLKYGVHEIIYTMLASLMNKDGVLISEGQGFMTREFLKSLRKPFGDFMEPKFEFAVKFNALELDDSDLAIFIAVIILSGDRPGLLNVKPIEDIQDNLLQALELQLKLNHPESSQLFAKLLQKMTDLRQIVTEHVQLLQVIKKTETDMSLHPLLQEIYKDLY
Outline: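 GeneBLAzer PPARg UAS-bla HEK293H cells were plated, rested 5 h, then exposed to compounds for 17 h at 37C. Beta-lactamase activity was read by LiveBLAzer B/G FRET substrate fluorescence after 1 h at room temperature.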

[16] = qHTS assay to identify small molecule antagonists of the estrogen related receptor (ERR) signaling pathway - cell viability counter screen (AID 1224818); note: series mostly up to about 46 µM
Outline: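 ERR cells, 2,000 per well, compound added after 6 h and incubated 17.5 h at 37 C. Viability read by CellTiter-Fluor fluorescence after a further 30 min at 37 C.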

[17] = qHTS assay to identify small molecule antagonists of the estrogen related receptor (ERR) signaling pathway (AID 1224819;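 note: luminescence from an ERR-driven luciferase reporter measured with One-Glo reagent; series mostly up to about 46 µM; nearly all actives have a fitted effect of over 50% in size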)
Outline: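 ERR reporter cell line (NTP) plated at 2,000 cells/well, settled 6 h at 37C/5% CO2, then exposed to LOPAC compounds for 18 h at 37C. One-Glo luciferase luminescence read after 30 min at room temperature.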

[18] = qHTS assay to identify small molecule agonists of the estrogen related receptor (ERR) signaling pathway (AID 1224820)
Outline: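 Quantitative HTS of the LOPAC library used NTP ERR reporter cells treated 18 h at 37 C. Signal is luminescence after One-Glo addition and a 30 min room-temperature incubation.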

[19] = system: estrogen-related receptor alpha (ERRalpha) with PGC-1alpha coactivator, human; experiment: qHTS assay to identify small molecule antagonists of the estrogen related receptor signaling pathway with the pleiotropic PPARgamma coactivator (PGC) (AID 1224821; calls by dose curve;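 note: series mostly up to about 46 µM; lower luminescence signal means antagonism of PGC/ERR signalling; nearly all actives have a fitted effect of over 50% in size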)
Outline: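 Quantitative HTS for antagonism: PGC/ERR cells received compounds after 6 h attachment and were incubated 18 h at 37 C, with luminescence (One-Glo) as the endpoint.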

[20] = qHTS assay to identify small molecule antagonists of the estrogen related receptor signaling pathway with the pleiotropic PPARgamma coactivator (PGC) cell viability counter screen (AID 1224822; note: series mostly up to about 46 µM)
Outline: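 PGC/ERR cells rested 6 h, then compound-treated 17.5 h at 37 C. CellTiter-Fluor added for 30 min at 37 C, viability measured by fluorescence intensity.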

[21] = qHTS assay to identify small molecule agonists of the estrogen related receptor signaling pathway with the pleiotropic PPARgamma coactivator (PGC) (AID 1224823)
Outline: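 Cell-based luciferase assay in the NTP-supplied PGC/ERR line, 2,000 cells/well; 18 h compound exposure at 37 C, luminescence after One-Glo.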

[22] = qHTS assay to identify small molecule phospholipidosis (PLD) inducers (AID 1259344; active = well fitted curve in the direction sought with a large enough effect; an effect the other way counts as inactive or inconclusive)
Outline: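 HepG2 cells on collagen I, attached 4 h at 37 C, were co-treated with compound and LipidTOX Red dye for 24 h at 37 C, then fixed with paraformaldehyde plus Hoechst 33342 and imaged by high-content microscopy for phospholipid accumulation.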

Measured: Potency

NC(=O)CN1CC(O)CC1=O (stereo not drawn)
inactive: all assays above
